Results from PubChem BioAssay (Tox21).
Results filed as inconclusive are left out. Calls of active or inactive are those of the source. Unless noted, the call rests on the fitted dose curve.

Tests used:
[1] = Nuclear factor erythroid 2-related factor 2/antioxidant responsive element (Nrf2/ARE) small molecule agonists: qHTS cell viability counter screen in human keratinocytes (AID 1919968; active means well fitted curve in the direction sought with a large enough effect in the repeat runs; an effect the other way counts as inactive or inconclusive; further: nearly all actives have a fitted effect of over 55% in size)
Outline: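 HaCaT ARE reporter line, 1,500 cells/well; 5 h settle, 37 C/5% CO2; cpd in DMSO pinned; 23 h exposure; CellTiter-Fluor, 1 h; fluorescence.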

[2] = Nuclear factor erythroid 2-related factor 2/antioxidant responsive element (Nrf2/ARE) small molecule agonists: luciferase reporter gene qHTS assay in human keratinocytes (AID 1919969); further: nearly all actives have a fitted effect of over 35% in size
[3] = target: Gonadotropin-releasing hormone receptor (Homo sapiens) (UniProt P30968); assay: Human gonadotropin-releasing hormone receptor (GnRHR) small molecule agonists, calcium flux assay in GnRHR-HEK293 cells (AID 1920063); further: nearly all actives have a fitted effect of over 35% in size
Sequence of Gonadotropin-releasing hormone receptor (Homo sapiens) (P30968 whole entry, looked up): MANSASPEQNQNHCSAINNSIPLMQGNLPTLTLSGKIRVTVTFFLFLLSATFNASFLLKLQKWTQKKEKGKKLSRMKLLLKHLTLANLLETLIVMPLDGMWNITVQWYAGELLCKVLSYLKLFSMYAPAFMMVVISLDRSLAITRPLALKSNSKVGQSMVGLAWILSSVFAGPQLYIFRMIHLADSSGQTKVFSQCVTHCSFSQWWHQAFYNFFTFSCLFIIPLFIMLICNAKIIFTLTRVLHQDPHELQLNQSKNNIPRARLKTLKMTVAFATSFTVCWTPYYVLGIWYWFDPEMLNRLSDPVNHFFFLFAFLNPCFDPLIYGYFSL
Outline: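 GnRHR-HEK293, 1500 cells/well, 18 h 37 C/5% CO2; Ca dye 1 h 37 C; cpd pinned (DMSO), agonist mode; kinetic FL 480/540, 3 min, 1 s reads; 15 conc, n=3.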

[4] = target: KiSS-1 receptor (Homo sapiens) (UniProt Q969F8); assay: Human kisspeptin (KISS1R) small molecule agonists, calcium flux assay in KISS1R-HEK293 cells (AID 1920064; active means well fitted curve in the direction sought with a large enough effect in the repeat runs; an effect the other way counts as inactive or inconclusive)
Sequence of KiSS-1 receptor (Homo sapiens) (Q969F8 whole entry, looked up): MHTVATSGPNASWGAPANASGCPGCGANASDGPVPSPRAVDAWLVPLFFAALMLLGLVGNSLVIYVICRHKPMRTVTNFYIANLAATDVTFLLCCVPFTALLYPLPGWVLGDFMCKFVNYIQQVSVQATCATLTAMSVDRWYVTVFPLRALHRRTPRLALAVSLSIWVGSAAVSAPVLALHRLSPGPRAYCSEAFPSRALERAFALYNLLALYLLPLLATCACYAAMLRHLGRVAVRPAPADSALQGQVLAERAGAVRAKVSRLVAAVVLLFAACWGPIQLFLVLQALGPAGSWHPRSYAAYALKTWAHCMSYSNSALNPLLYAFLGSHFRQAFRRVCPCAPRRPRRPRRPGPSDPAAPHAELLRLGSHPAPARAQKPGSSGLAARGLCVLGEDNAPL
Outline: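 Stable human KISS1R HEK293 line; 18 h plating, 37 C/5% CO2; calcium dye 1 h 37 C; compound pin transfer; kinetic fluorescence Ex/Em 480/540, 3 min.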

[5] = G protein-coupled receptor (GPCR) small molecule agonists, calcium flux assay: HEK293 wild type cell line counter screen (AID 1920065)
Outline: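 Kinetic fluorescence at Ex/Em 480/540, recorded every second over 3 min, served as the read-out after compound addition. Each compound was tested at 15 concentrations in triplicate on cells pre-loaded with calcium dye for 1 h.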

[6] = p53 small molecule agonists, cell-based qHTS assay with human liver microsomes (AID 1963577)
Outline: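 Fluorescence of the beta-lactamase reporter in p53RE-bla cells, detected with LiveBLAzer substrate (2 h, room temperature, dark), served as the read-out after 16 h compound exposure at 37 C with human liver microsomes and NADPH, each 0.5 mg/mL final.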

[7] = p53 small molecule agonists, cell-based qHTS assay with rat liver microsomes (AID 1963578)
Outline: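 Cells carrying a p53 response element–beta-lactamase reporter were plated and rested 5 h, then dosed with compound in DMSO plus rat liver microsomes and NADPH, each at 0.5 mg/mL final. After 16 h at 37 C, LiveBLAzer substrate was added for 2 h.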

[8] = p53 small molecule agonists, cell-based qHTS assay with human liver microsomes: qHTS cell viability counter screen (AID 1963579); further: nearly all actives have a fitted effect of over 45% in size
Outline: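 Cytotoxicity counter screen: p53RE-bla, 4,000 cells/well; 5 h settle, 37 C/5% CO2; cpd + HLM 0.5 mg/mL + NADPH 0.5 mg/mL (final); 16 h, 37 C; CellTiter-Glo, 30 min RT, luminescence.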

[9] = p53 small molecule agonists, cell-based qHTS assay with rat liver microsomes: qHTS cell viability counter screen (AID 1963580); further: nearly all actives have a fitted effect of over 45% in size
Outline: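 HCT-116 p53RE-bla, 4,000 cells/well, 5 h pre-incubation; cpd + rat liver microsomes 0.5 mg/mL + NADPH 0.5 mg/mL (final); 16 h, 37 C; CellTiter-Glo, 30 min RT; luminescence.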

[10] = p53 small molecule agonists, cell-based qHTS assay: qHTS cell viability counter screen (AID 1963581); further: nearly all actives have a fitted effect of over 45% in size
Outline: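 HCT-116 p53RE-bla cells, 4,000/well, plated 5 h before compound pin transfer; 16 h at 37 C; bla substrate 2 h RT; then CellTiter-Glo, 30 min RT, luminescence.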

[11] = p53 small molecule agonists, cell-based qHTS assay (AID 1963582; active means well fitted activation curve with a large enough effect in the signal ratio in the repeat runs, not every such curve was filed as active; the % refers to the signal ratio)
Outline: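 Reporter line: p53RE-bla. Pre-incubation 5 h, 37 C, 5% CO2; compound (DMSO, pin tool) 16 h, 37 C; B/G FRET substrate 2 h RT; fluorescence intensity read.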

[12] = cAMP Responsive Elements (CRE) small molecule agonists, cell-based qHTS assay (AID 1963590)
Outline: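 HEK 293T CRE-bla, 2,000 cells/well, 18 h preincubation 37 C/5% CO2; cpds (DMSO) pinned, 3 h; LiveBLAzer B/G FRET substrate, 2 h RT.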

[13] = cAMP Responsive Elements (CRE) small molecule antagonists, cell-based qHTS assay (AID 1963591; active means well fitted inhibition curve with a large enough effect in the signal ratio in the repeat runs, not every such curve was filed as active; the % refers to the signal ratio)
Outline: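 Beta-lactamase reporter read by FRET substrate (LiveBLAzer B/G) after 2 h at room temperature. CRE-bla HEK293T cells had received compound plus 0.25 uM (final) NKH477 for 3 h at 37 °C.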

[14] = target: Beta-2 adrenergic receptor (Homo sapiens) (UniProt P07550); assay: Adrenergic beta2 receptor (ADRB2) small molecule antagonists, cell-based qHTS assay (AID 1963592); further: series mostly up to about 92 µM; nearly all actives have a fitted effect of over 50% in size
Sequence of Beta-2 adrenergic receptor (Homo sapiens) (P07550 whole entry, looked up): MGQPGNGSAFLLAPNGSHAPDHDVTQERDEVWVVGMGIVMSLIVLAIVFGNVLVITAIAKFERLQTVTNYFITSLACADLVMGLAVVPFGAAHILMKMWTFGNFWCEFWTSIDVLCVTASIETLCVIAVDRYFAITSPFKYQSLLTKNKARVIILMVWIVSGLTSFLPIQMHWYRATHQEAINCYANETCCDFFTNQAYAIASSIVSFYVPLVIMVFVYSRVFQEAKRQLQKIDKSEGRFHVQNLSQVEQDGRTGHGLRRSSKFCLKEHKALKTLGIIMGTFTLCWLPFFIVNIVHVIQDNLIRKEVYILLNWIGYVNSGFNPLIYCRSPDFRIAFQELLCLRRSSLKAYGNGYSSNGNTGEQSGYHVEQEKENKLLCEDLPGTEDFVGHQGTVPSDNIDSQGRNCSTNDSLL
Outline: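 Cells (CHO, stable ADRB2 overexpression) incubated 18-20hr at 37C; compounds added from DMSO; agonist mix (1nM isoproterenol, 100uM IBMX, 25uM Ro-20-1724) added; 0.5hr RT; d2-cAMP and anti-cAMP-cryptate added; 1hr RT; 665/615 nm read.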

[15] = target: D(2) dopamine receptor (Homo sapiens) (UniProt P14416); assay: Dopamine D2 receptor (DRD2) small molecule agonists, cell-based qHTS assay (AID 1963594); further: nearly all actives have a fitted effect of over 35% in size
Sequence of D(2) dopamine receptor (Homo sapiens) (P14416 whole entry, looked up): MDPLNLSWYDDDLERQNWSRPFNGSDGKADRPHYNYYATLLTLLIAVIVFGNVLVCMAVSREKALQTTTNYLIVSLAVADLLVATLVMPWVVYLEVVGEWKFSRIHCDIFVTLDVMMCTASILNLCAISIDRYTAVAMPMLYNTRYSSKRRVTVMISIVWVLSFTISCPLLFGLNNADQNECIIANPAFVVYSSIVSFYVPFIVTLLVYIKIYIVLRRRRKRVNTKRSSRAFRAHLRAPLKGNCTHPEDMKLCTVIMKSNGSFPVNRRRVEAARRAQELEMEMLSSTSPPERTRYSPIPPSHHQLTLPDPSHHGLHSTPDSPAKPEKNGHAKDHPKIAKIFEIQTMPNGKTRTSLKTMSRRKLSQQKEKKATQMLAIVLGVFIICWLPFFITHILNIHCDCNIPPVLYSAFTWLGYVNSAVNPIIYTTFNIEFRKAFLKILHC
Outline: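 cAMP accumulation in DRD2-HEK293 cells measured by HTRF after 1 h detection; compounds added 10 min before NKH477 (200nM […]) forskolin-analogue stimulation, 30 min at room temperature, with Ro20-1724 present at 0.1 mM final.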

[16] = target: D(2) dopamine receptor (Homo sapiens) (UniProt P14416); assay: Dopamine D2 receptor (DRD2) small molecule antagonists, cell-based qHTS assay (AID 1963595; active means well fitted inhibition curve with a large enough effect in the signal ratio in the repeat runs, with a control signal flat; the % refers to the signal ratio)
Outline: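 Readout: HTRF cAMP, cAMP-d2 competing with cellular cAMP for anti-cAMP cryptate, read after 1 h. Cells: DRD2-HEK293. Conditions: 0.1 mM Ro20-1724, 12 nM quinpirole, 200 nM NKH477, 30 min RT.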

[17] = target: Beta-2 adrenergic receptor (Homo sapiens) (UniProt P07550); assay: Adrenergic beta2 receptor (ADRB2) small molecule agonists, cell-based qHTS assay (AID 1963593);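 further: CHO cells stably overexpressing human ADRB2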
Outline: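 CHO cells stably over-expressing ADRB2 were plated overnight at 37C, then dosed with compounds plus a stimulation mix containing 100uM IBMX and 25uM Ro-20-1724 for 0.5hr at room temperature. cAMP was measured by HTRF competition, 1hr.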

[18] = target: 5-hydroxytryptamine receptor 2A (Homo sapiens) (UniProt P28223); assay: 5-hydroxytryptamine receptor 2A (HTR2A) small molecule agonists, cell-based qHTS assay (AID 1963587); further: nearly all actives have a fitted effect of over 30% in size
Sequence of 5-hydroxytryptamine receptor 2A (Homo sapiens) (P28223 whole entry, looked up): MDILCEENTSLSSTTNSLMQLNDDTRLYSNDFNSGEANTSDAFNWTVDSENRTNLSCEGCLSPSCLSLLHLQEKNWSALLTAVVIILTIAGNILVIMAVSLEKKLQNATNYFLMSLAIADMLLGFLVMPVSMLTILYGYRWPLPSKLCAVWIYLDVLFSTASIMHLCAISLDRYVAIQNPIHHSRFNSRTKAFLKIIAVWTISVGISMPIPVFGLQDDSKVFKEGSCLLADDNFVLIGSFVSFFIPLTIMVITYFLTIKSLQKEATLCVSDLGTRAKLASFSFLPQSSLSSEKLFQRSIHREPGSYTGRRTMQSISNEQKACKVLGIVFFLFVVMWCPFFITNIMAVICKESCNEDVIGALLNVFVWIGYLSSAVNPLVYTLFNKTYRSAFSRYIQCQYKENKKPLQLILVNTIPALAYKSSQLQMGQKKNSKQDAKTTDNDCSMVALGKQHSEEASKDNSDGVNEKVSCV
Outline: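 Kinetic calcium-flux fluorescence (2 min, 1 sec intervals) after compound addition in agonist mode. HTR2A-CHO cells were cultured 18 h, then dye-loaded 1 h at 37 C.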

[19] = target: Muscarinic acetylcholine receptor M1 (Homo sapiens) (UniProt P11229); assay: Cholinergic receptor muscarinic 1 (CHRM1) small molecule antagonists, cell-based qHTS assay (AID 1963588); further: nearly all actives have a fitted effect of over 40% in size
Sequence of Muscarinic acetylcholine receptor M1 (Homo sapiens) (P11229 whole entry, looked up): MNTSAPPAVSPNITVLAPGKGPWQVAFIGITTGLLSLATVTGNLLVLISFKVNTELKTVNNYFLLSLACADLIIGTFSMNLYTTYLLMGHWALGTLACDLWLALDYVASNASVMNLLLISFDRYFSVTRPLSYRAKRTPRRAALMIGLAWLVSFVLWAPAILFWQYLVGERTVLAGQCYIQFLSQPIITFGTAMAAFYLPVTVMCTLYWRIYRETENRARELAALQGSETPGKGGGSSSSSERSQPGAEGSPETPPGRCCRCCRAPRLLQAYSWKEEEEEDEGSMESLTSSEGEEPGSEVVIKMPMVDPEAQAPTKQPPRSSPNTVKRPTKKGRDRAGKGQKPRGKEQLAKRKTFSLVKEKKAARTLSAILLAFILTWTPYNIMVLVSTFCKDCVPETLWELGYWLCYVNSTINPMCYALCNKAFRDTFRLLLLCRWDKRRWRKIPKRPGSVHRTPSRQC
Outline: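 CHRM1-CHO calcium-flux assay, antagonist mode. Cells were seeded 18 h, dye-loaded 1 h at 37 C and given compound for 5 min at RT, then acetylcholine was added at 50nM. FDSS fluorescence was read 3 min; 15 concentrations, three runs.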

Measured: Potency

CC1(C)[C@@H](O[C@H]2O[C@H](C(=O)O)[C@@H](O)[C@H](O)[C@H]2O[C@@H]2O[C@H](C(=O)O)[C@@H](O)[C@H](O)[C@H]2O)CC[C@]2(C)[C@H]3C(=O)C=C4[C@@H]5C[C@@](C)(C(=O)O)CC[C@]5(C)CC[C@@]4(C)[C@]3(C)CC[C@@H]12
not listed: [17] | [18] | [19]
inactive: all other assays above

CC(C)=CCC/C(C)=C/CO
not listed: [18] | [19]
inactive: all other assays above

NC(N)=Nc1nc(CSCC/C(N)=N/S(N)(=O)=O)cs1
not listed: [18] | [19]
inactive: all other assays above

CC(C)CCCCCCCOC(=O)CCCCC(=O)OCCCCCCCC(C)C
not listed: [12] | [17]
inactive: all other assays above

OC[C@@H](O)[C@@H](O)[C@H](O)[C@H](O)CO
not listed: [15] | [18] | [19]
inactive: all other assays above

NS(=O)(=O)c1cc2c(cc1Cl)NCNS2(=O)=O
not listed: [18] | [19]
inactive: all other assays above

OCCO
not listed: [18] | [19]
inactive: all other assays above
